Sampled rows, rich in hits. Any-hit rate of the full collection: about 3.5%.
FBW7 activator – human FBW7 E3 ligase activation, primary screen | AlphaScreen FBW7–phospho-cyclin E peptide binding, activator screen | normalized activity (activation), % at 26.1 µM | 650,000 compounds, 0.13% hits; in the data active = normalized activity above about 1.9%;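 note: purified mutant Fbw7 with reduced substrate affinity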
Target sequence (Q969H0 whole entry, looked up): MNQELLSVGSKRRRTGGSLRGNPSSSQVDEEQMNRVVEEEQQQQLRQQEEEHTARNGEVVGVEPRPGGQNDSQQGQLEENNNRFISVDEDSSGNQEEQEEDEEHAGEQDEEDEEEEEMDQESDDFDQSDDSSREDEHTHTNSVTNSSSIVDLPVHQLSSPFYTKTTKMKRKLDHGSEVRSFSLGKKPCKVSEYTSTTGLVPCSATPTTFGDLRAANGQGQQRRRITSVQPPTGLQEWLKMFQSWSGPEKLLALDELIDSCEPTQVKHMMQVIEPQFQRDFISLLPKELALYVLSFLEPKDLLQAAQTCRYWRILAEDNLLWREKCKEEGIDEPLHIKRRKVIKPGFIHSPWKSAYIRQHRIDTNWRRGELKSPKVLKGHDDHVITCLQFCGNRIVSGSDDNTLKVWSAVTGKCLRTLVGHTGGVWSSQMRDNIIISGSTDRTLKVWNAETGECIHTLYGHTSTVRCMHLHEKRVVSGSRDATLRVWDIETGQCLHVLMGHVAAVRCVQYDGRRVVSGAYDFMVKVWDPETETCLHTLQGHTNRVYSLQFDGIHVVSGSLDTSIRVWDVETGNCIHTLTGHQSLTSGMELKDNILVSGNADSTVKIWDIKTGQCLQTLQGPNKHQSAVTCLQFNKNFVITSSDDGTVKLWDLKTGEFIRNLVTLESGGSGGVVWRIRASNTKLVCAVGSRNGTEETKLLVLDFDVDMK
GPR151 activ – activators of human GPR151. Q8TDV0. PathHunter beta-arrestin GPR151 cells, luminescence. activation, % at 11.2 µM. 650,000 compounds, 1% hits. AID 1508602; in the data active = activation above about 4.9%;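 note: 0% = median of compound wells and 100% = cells with positive control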
MITF inh – inhibitors of human MITF. AlphaScreen MITF homodimerization, bead proximity signal. inhibition, % at 2.6 µM. 650,000 compounds, 0.91% hits; in the data active = inhibition above about 50%;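 note: 0% = vehicle wells with protein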
TEAD-YAP inh – TEAD-YAP interaction inhibition. HEK-TIYL cells, TEAD-Gal4/YAP UAS-luciferase luminescence. inhibition, % at 9.12 µM. 640,000 compounds, 1.4% hits. AID 1259422; in the data active = inhibition above about 32%;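 note: 0% = median of test compound wells and 100% = reference inhibitor wells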
* hit, by the source's call.

How did COc1cccc(CN2CCN(Cc3cccc(OC)c3)CC2)c1 do in these assays?
FBW7 activator: 0; GPR151 activ: 0; MITF inh: 7; TEAD-YAP inh: -3

Results for C/C=C(/C)C(=O)O[C@H]1C(C)=C2[C@H]([C@@H]1OC(=O)CCCCCCC)[C@@](C)(OC(C)=O)C[C@H](OC(=O)CCC)[C@@]1(O)[C@H]2OC(=O)[C@@]1(C)O ?
FBW7 activator: 0; GPR151 activ: 0; MITF inh: 11; TEAD-YAP inh: 57*

How did O=C(Oc1cccc2cccnc12)c1cccc(S(=O)(=O)N2CCCCC2)c1 do in these assays?
FBW7 activator: 0; GPR151 activ: -2; MITF inh: 32; TEAD-YAP inh: -11

How did CCOc1ccc(CN2CCN(c3ccccc3)CC2)cc1 do in these assays?
FBW7 activator: 0; GPR151 activ: 3; MITF inh: 35; TEAD-YAP inh: -8

How did COc1ccccc1N1CCN(Cc2ccccc2C)CC1 do in these assays?
FBW7 activator: 0; GPR151 activ: -1; MITF inh: 3; TEAD-YAP inh: 2

What do the screens show for `CSc1ccc(CN2CCN(C(=O)COc3ccc(Cl)cc3)CC2)cc1`?
FBW7 activator: 0; GPR151 activ: 1; MITF inh: -7; TEAD-YAP inh: 15

What do the screens show for `COc1cc(/C=C\c2ccc(OC)c(O)c2)cc(OC)c1`?
GPR151 activ: 2; MITF inh: 8

How did Cn1ncnc2c(=O)n(C)c(=O)nc1-2 do in these assays?
FBW7 activator: 0; GPR151 activ: -7; MITF inh: 10; TEAD-YAP inh: 99*

Results for C[N+]1(C)[C@@H]2CC[C@H]1CC(OC(=O)C(CO)c1ccccc1)C2 (some centres not stated) ?
FBW7 activator: 0; GPR151 activ: -4; MITF inh: 18

Results for C[CH2][Hg][S]c1ccccc1C(=O)O ?
FBW7 activator: 0; GPR151 activ: 4; MITF inh: -6; TEAD-YAP inh: 74*

What do the screens show for `CCCOc1ccc(/C=C(/C)[N+](=O)[O-])cc1OC`?
FBW7 activator: 0; GPR151 activ: -1; MITF inh: -14; TEAD-YAP inh: 37*

What do the screens show for `COC(=O)c1cc(C(=O)OC)cc(-n2c(C)cc(C(O)(C(=O)OC)C(F)(F)F)c2C)c1` (configuration not stated)?
FBW7 activator: 0; GPR151 activ: 1; MITF inh: -2; TEAD-YAP inh: -5

How did CCOC(=O)C1C2NC(=S)N(CCCOC)C1(C)Oc1c(OCC)cccc12 (configuration not stated) do in these assays?
FBW7 activator: 0; GPR151 activ: 1; MITF inh: 4; TEAD-YAP inh: -6

How did COC(=O)c1c(N)n(Cc2ccc(F)cc2)c2nc3ccccc3nc12 do in these assays?
FBW7 activator: 0; GPR151 activ: 2; MITF inh: -5; TEAD-YAP inh: 7

Results for Cc1cccn2c(CNC(C)Cc3cccnc3)c(C(=O)N3CCCCC3)nc12 (configuration not stated) ?
FBW7 activator: 0; GPR151 activ: -1; MITF inh: 1; TEAD-YAP inh: 0

What do the screens show for `O=Cc1cn(Cc2cccc([N+](=O)[O-])c2)c2ccccc12`?
FBW7 activator: -1; GPR151 activ: -1; MITF inh: -4; TEAD-YAP inh: 48*

Results for CC1(C)C(=O)C=C[C@@]2(C)C1=C(O)C(=O)[C@]1(C)C2CC[C@@]2(C)[C@H](c3ccoc3)C[C@H]3O[C@]321 (some centres not stated) ?
FBW7 activator: 0; GPR151 activ: 2; MITF inh: -11; TEAD-YAP inh: 65*

Results for O=[N+]([O-])c1c(Cl)cc(Cl)c2nonc12 ?
FBW7 activator: 0; GPR151 activ: 2; MITF inh: 7; TEAD-YAP inh: 2

How did CCCCN(C)C(=O)c1nc2ccccn2c1CNC(C)Cc1ncccc1C (configuration not stated) do in these assays?
FBW7 activator: 0; GPR151 activ: 3; MITF inh: 1; TEAD-YAP inh: 0

What do the screens show for `COc1ccc(/C=C2/C(O)C3CCN2CC3)cc1` (configuration not stated)?
FBW7 activator: 0; GPR151 activ: 2; MITF inh: -2; TEAD-YAP inh: -3

Results for CN(C(=O)Cc1ccccc1)[C@H](CN1CCCC1)c1ccccc1 ?
FBW7 activator: 1.9*; GPR151 activ: 0; MITF inh: 2

What do the screens show for `O=C(c1ccc2c(c1)ncn2-c1ccc(OCc2ccccc2)cc1)N1CCC2(CC1)OCCO2`?
FBW7 activator: 0; GPR151 activ: 2; MITF inh: -2; TEAD-YAP inh: 42*

What do the screens show for `CN1CCN(c2nc3ccc([N+](=O)[O-])cc3s2)CC1`?
FBW7 activator: 0; GPR151 activ: -1; MITF inh: 9; TEAD-YAP inh: -60

Results for COc1ccc(N2C(=O)/C(=C/c3ccc(Br)o3)C(=O)NC2=S)cc1 ?
FBW7 activator: 0; GPR151 activ: -1; MITF inh: 60*; TEAD-YAP inh: 9

Results for O=C1CCC(c2ccc(Br)cc2)O1 (configuration not stated) ?
FBW7 activator: 0; GPR151 activ: 2; MITF inh: -6; TEAD-YAP inh: 4

How did O=C(Cc1ccc(Cl)cc1)N1CCN(Cc2ccccc2)CC1 do in these assays?
FBW7 activator: 0; GPR151 activ: 2; MITF inh: 1; TEAD-YAP inh: -7

What do the screens show for `CCn1ccnc1CN1CCCC(C(=O)c2ccc(OC)c(OC)c2)C1` (configuration not stated)?
FBW7 activator: 0; GPR151 activ: -1; MITF inh: 13; TEAD-YAP inh: 1

What do the screens show for `O=c1[nH]c(O)c(N=Nc2ccc3c(c2)OCCO3)c(=O)[nH]1`?
FBW7 activator: 0; GPR151 activ: -4; MITF inh: 48; TEAD-YAP inh: 62*

What do the screens show for `CCOC(=O)C1C2NC(=S)N(c3ccc(C)cc3)C1(C)Oc1c(Cl)cc(Cl)cc12` (configuration not stated)?
FBW7 activator: 0; GPR151 activ: 0; MITF inh: 6; TEAD-YAP inh: 63*

What do the screens show for `COc1cc(Br)c([N+](=O)[O-])cc1[N+](=O)[O-]`?
FBW7 activator: 0; GPR151 activ: 0; MITF inh: 37; TEAD-YAP inh: 43*

What do the screens show for `CC(C)CN1CCN(Cc2cc3c(cc2Cl)OCO3)CC1CCO` (configuration not stated)?
FBW7 activator: 0; GPR151 activ: 1; MITF inh: 6; TEAD-YAP inh: 10

How did CN1CCN(Cc2ccc([N+](=O)[O-])o2)CC1 do in these assays?
FBW7 activator: 0; GPR151 activ: 0; MITF inh: 48; TEAD-YAP inh: -2

Results for COc1ccc(OC)c(C2=NCC(=O)Nc3c2oc2ccccc32)c1 ?
FBW7 activator: 0; GPR151 activ: 1; MITF inh: -4; TEAD-YAP inh: 52*

How did O=C1NC(=S)NC(=O)C1=Cc1ccc(Br)o1 do in these assays?
FBW7 activator: -2; GPR151 activ: 0; MITF inh: 43; TEAD-YAP inh: -5

How did COc1ccc2c3c([nH]c2c1)C(C)=NCC3 do in these assays?
FBW7 activator: 0; GPR151 activ: 0; MITF inh: 27; TEAD-YAP inh: 24

Screening results from PubChem.
